A selection: hits, their analogues and other compounds. The true share with any hit is near 11%.
AMA1-RON2 inh = inhibitors of Plasmodium falciparum AMA1-RON2 interaction; AID 720542; 360,000 compounds, 0.2% hits; Potency, µM (highest dose often 58.2 µM), for inactives: top-dose activity change, negative = inhibition, hits mostly inhibitors; AlphaScreen AMA1-biotinylated RON2 peptide binding;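 further: 0% = vehicle wells and -100% = peptide control; nearly all actives have a fitted effect of over 45% in size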
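AMA1 (3D7) with his tag at 25 nM final met compounds first, then biotinylated RON2 peptide at 25 nM; detection used donor plus acceptor beads, 10 µg/mL apiece, read by AlphaScreen after 30 min at room temperature.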
Pf growth 48h = inhibits P. falciparum growth in the first generation, 48 h. P. falciparum luciferase growth in erythrocytes, 48 h. Potency, µM (highest dose often 28.7 µM), inactives show at the highest dose activity change, negative = inhibition, actives largely listed as inhibitors. 310,000 compounds, 5.9% hits. AID 504832
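Cell-based growth assay: transgenic P. falciparum expressing firefly luciferase, cultured in red cells within RPMI 1640 containing 0.5% w/v Albumax, 24 mM bicarbonate and gentamycin. A drop in luciferase activity indicates inhibition.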
Pf growth 96h = P. falciparum growth inhibition at 96 hour, primary screen for plastid delayed-death inhibitors. P. falciparum luciferase reporter growth, 96 h. Potency, µM (titrated, usually from 28.7 µM), without a hit: at the highest dose activity change, negative = inhibition, actives largely listed as inhibitors. 320,000 compounds, 6.9% hits
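96 h incubation, 37 C, 5% CO2, of luciferase-reporter P. falciparum-infected RBCs (2% hematocrit, 0.05% parasitemia final) with test compounds; endpoint luminescence.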
HCV inh = inhibitors of hepatitis C virus infection. Huh7.5.1 HCVcc-Cre infection, luciferase reporter, 44 h. Potency, µM (top dose mostly 41.8 µM), without a hit: at the highest dose activity change, negative = inhibition, most hits filed as inhibitors. 340,000 compounds, 3.4% hits. AID 651820
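1,000 cells/well; 4 h culture; + compound; + HCVcc-Cre (~0.5 moi); 44 h; luciferase substrate, RT 15 min; read 15 sec.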
The depositor's hits bear a star; ? = inconclusive; . = no result given; [ ] = remark or other dose. The call rests on the fitted dose curve; in most records, active means well fitted curve in the direction sought with a large enough effect; inconclusive means small, poorly fitted or top-dose-only effect, or another doubt; inactive means no such curve, though single readings can be large; an effect the other way counts as inactive or inconclusive. Unless noted, on the % scale 0 is the no-effect control and ±100 the full control effect; potency means the concentration at half of the fitted maximal effect.

SMILES | AMA1-RON2 inh | Pf growth 48h | Pf growth 96h | HCV inh
CCOc1ccccc1NC(=O)C(OC(=O)c1ccc(NC(=O)CC#N)cc1)c1ccccc1 (stereo unspecified) | -2.9% | 5.22µM* | 2.33µM* | ?
CCNc1nc(SCCOc2ccc(C)cc2)nc(N(C)C)n1 | ? | 0.7% | -1.3% | 11.2µM*
CC(C)N(Cc1ccccc1)C(=O)CN1c2cccc3cccc(c23)S1(=O)=O | 32.2% | . | . | ?
O=C(C(c1ccccc1)c1ccccc1)N1CC[C@@]2(O)CCCC[C@H]2C1 | ? | -0.5% | 9.8% | 24.8%
CC(C)(CN1CCNCC1)NS(=O)(=O)c1ccc(Cl)cc1 | 1.5% | 9.28µM* | ? | 3.98µM*
CC(C)n1c(NCCO)nc2ccccc21 | 21.0% | 38.4% | ? | 3.9%
Cc1ccc(CN2CCN(Cc3cccc4nccnc34)CC2CCO)cc1 (stereo unspecified) | 12.2% | 4.7% | -4.8% | 1.7%
NC(=O)[C@@H]1CCCNc2c(F)cc([N+](=O)[O-])cc2C(=O)N[C@@H](CO)C(=O)N[C@@H](Cc2ccc(O)cc2)C(=O)N1 | -0.1% | 9.5% | -13.8% | 1.0%[8.37 µM]
Cc1ccc(-c2cnn(-c3cccc(C(F)(F)F)c3)c2N)cc1 | -7.2% | 29.8% | 183.7% | 11.2µM*
COc1ccc(-c2c(C(F)(F)F)oc3c(CN4CCN(C)CC4)c(O)ccc3c2=O)cc1 | -19.1% | 3.29µM* | ? | 2.6%
COc1ccc(C)cc1NC(=O)CN(C)S(=O)(=O)c1ccc2c(c1)CC(C)N2C(C)=O (stereo unspecified) | -10.4% | -21.8% | 7.38µM* | ?
CC(C)(C)NC(=O)C(c1cc2ccccc2o1)n1c(-c2ccc(-c3ccccc3)cc2)nc2ccccc21 (stereo unspecified) | -23.3% | . | . | .
CCC(C)CNC(=O)c1cccc(OC2CCN(CC(C)(C)C)CC2)c1 (stereo unspecified) | -1.3% | . | . | ?
N#Cc1c(N)n(CCOC(=O)c2cccc(Br)c2)c2nc3ccccc3nc12 | 3.5% | -7.8% | ? | 5.4%
Cn1ccnc1Sc1nc(Nc2cccc(Cl)c2)nc(N2CCOCC2)n1 | 5.5% | 8.28µM* | . | 8.3%
CC1CCc2cc(F)cc3c(=O)c(C(=O)O)cn1c23 (stereo unspecified) | 18.5% | 7.0% | ? | 1.8%[8.37 µM]
O=C(Nc1ccc(-c2csc(Nc3ccccc3)n2)cc1)c1cc([N+](=O)[O-])cc(C(F)(F)F)c1 | -9.2% | 0.586µM* | 0.465µM* | ?
COC(=O)C1=C(NC(=O)c2ccccc2C)CCS1 | -19.9% | 8.3% | 5.7% | -0.9%
O=C(CN1C(=O)NC(c2ccc(F)cc2)C1=O)NC1CCCCC1 (stereo unspecified) | 2.6%[11.6 µM] | . | . | 9.6%
CN(C)S(=O)(=O)c1ccc(C(=O)NCC[N+]2(C)CCCCCC2)o1 | -26.9% | ? | 9.28µM* | -3.0%
O=C(NC1CCCC1)C(c1ccccc1)n1c(Cc2cc(F)cc(F)c2)nc2ccccc21 (stereo unspecified) | -3.2% | . | . | .
Cc1cc(C)nc(Nc2nc3ccccc3s2)n1 | 5.6% | 154.7% | 1.65µM* | 28.5%
CSc1cccc(NC(=O)/C=C/c2ccccc2)c1 | -4.3% | 118.6% | 10.4µM* | ?
COc1ccc(OCC(=O)Nc2ccc3c(c2)nc(CCN2CCC(C)CC2)n3C)cc1 | -9.5% | ? | ? | 16.1%
NS(=O)(=O)c1ccc(N/N=C/c2ccccc2Br)cc1 | -18.2% | 18.6% | 53.7% | -10.6%
SMILES | AMA1-RON2 inh | Pf growth 48h | Pf growth 96h | HCV inh
CCOC(=O)c1c(CSCc2ccccc2)oc2ccc(O)c(CN(C)C)c12 | -12.4% | 5.86µM* | 5.86µM* | ?
O=CNc1c(Cl)cc2c(c1Cl)Cc1cc([N+](=O)[O-])ccc1-2 | 6.4% | . | . | ?
Nc1c(Cl)ncnc1NCCc1ccc(O)cc1 | -0.1% | 11.8% | 31.0% | 6.31µM*
CCCCCOc1ccc(C(=O)CCC(=O)Nc2ccc(NC(C)=O)cc2)cc1 | -2.1% | 56.1% | 37.1% | 6.0%
NC1=NC[C@H](c2ccccc2)N1CCc1cc(C(F)(F)F)cc(C(F)(F)F)c1 | -3.6% | 13.1µM* | 3.7µM* | ?
COc1ccc(-n2c(SC)nc3sc4c(c3c2=O)CCN(C)C4)cc1 | -4.2% | 3.7µM* | 7.38µM* | ?
CC(C)CC(=O)NCC(C)NC(=O)CC(C)C (stereo unspecified) | 26.6% | 12.8% | 14.7µM* | 1.4%
CCCc1cc(=O)oc2c(C)c(OCC(=O)NC3CCN(Cc4ccccc4)CC3)ccc12 | -2.8% | ? | 13.1µM* | 6.31µM*
COC(=O)Cn1cnc2c(Cl)nc(F)nc21 | 5.4% | . | . | 5.62µM*
O=C(CC1N=C2c3ccccc3N=C(SCc3ccc(Cl)cc3)N2C1=O)NCc1ccco1 (stereo unspecified) | -12.2% | 3.29µM* | . | ?
CCOc1ccc(-c2nc[nH]c2[N+](=O)[O-])cc1 | 2.0% | 4.1% | ? | 5.0%
COC(=O)[C@]1(Cc2ccccc2)N[C@H](CN(C)S(=O)(=O)c2ccc(C(C)(C)C)cc2)[C@@H]2C(=O)N(Cc3ccccc3)C(=O)[C@@H]21 | 5.6% | . | . | ?
O=C(CCc1nnc(COc2ccccc2)o1)NC1(c2ccccc2)CC1 | -6.2% | 9.1% | ? | 15.2%
O=C(Nc1oc2ccccc2c(=O)c1-c1ccccc1)c1ccco1 | -6.8% | . | . | .
COc1cccc(NC(=O)COc2ccc(C(=O)N3CCN(C)CC3)cc2)c1 | -3.1% | -8.3% | 12.8% | 15.7%
COc1ccc(CN(C(=O)Cc2c[nH]c3ccccc23)C(C(=O)NC2CCCCC2)c2ccc(C)o2)cc1 (stereo unspecified) | -22.8% | 5.22µM* | 5.22µM* | ?
Oc1ccc(N=Nc2n[nH]c(-c3ccc(Cl)cc3)n2)cc1 | 85.8% | 10.8% | ? | -13.1%
CN1CCN(C(=O)C23CC4CC(C2)CC(c2ccccc2)(C4)C3)CC1 | -8.9% | ? | ? | 10µM*
Nc1cc(N)nc(SCC(=O)NC2CCCCCCC2)n1 | 19.7% | 0.0% | 9.9% | -2.0%
COc1ccc(C(=O)COc2ccc3c(C)cc(=O)oc3c2)cc1 | -7.3% | 8.7% | ? | -29.7%
CCCCn1c(N)c(N(CC(C)C)C(=O)C2CCN(S(=O)(=O)c3ccc(C)c(C)c3)CC2)c(=O)[nH]c1=O | -8.6% | 2.62µM* | 2.33µM* | -19.5%
COc1cccc(CNC(=O)[C@@H](C)N2C(=O)N3CCc4c([nH]c5ccc(OC)cc45)C3(C)C2=O)c1 (stereo partly specified) | -21.7% | -50.0% | ? | 8.91µM*
CCN(CC)S(=O)(=O)c1ccc(N2CCOCC2)c(NS(=O)(=O)c2ccc(OC)cc2)c1 | 0.0% | 51.4% | ? | -16.1%
CC1(C(=O)N/N=C/c2ccc([N+](=O)[O-])o2)CC1(Br)Br (stereo unspecified) | 8.9% | ? | 10.4µM* | ?
COc1ccc2[nH]c(C(=O)NCc3ccccc3)c(C)c2c1 | ? | 27.5% | 18.8% | -28.2%
C=C(C)c1cccc(C(C)(C)NC(=O)NC2CC(C)(C)NC(C)(C)C2)c1 | -2.4% | ? | 14.6% | -28.1%
O=C(C1CC1)N(CCN(C(=O)C1CC1)c1ccccc1)c1ccccc1 | 2.8% | 0.0026µM* | -5.6% | -13.3%
CN(C)c1ccc(N=c2sc3ccccc3n2C)cc1 | 23.8µM* | . | ? | -3.8%

Bioassay records (PubChem)
